Our source for the outcome and AC50 values is PubChem BioAssay (EPA / NIEHS).

Assay [1] can be described thus: ATG_ISRE_CIS: Attagene CIS-FACTORIAL HepG2 Assay for human Interferon Regulatory Factor 1 (IRF1) binding to an Interferon-Stimulated Response Element (ISRE) (AID 2282948). As to conditions: HepG2 ISRE cis-reporter (Attagene), mRNA transcription readout; actives raise or lower the signal. The gist of the method: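 Multiplexed mRNA reporter readout in human liver HepG2 cells: cis-element-driven reporters transfected, compound added for 24 h, transcripts amplified, fluorescently labelled and sized by capillary electrophoresis; curve fitting bidirectional against DMSO.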

Assay [2] can be described thus: ATG_M_32_CIS: Attagene CIS-FACTORIAL HepG2 Assay for M32 Transcription Factor (Internal Marker) (AID 2282949).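 Note: background control marker of the multiplexed CIS panel rather than a real target.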 The settings on record: HepG2 Attagene cis-factorial M32 reporter, mRNA; actives raise or lower the signal. The procedure, abridged:
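HepG2 transfectants (cis-regulated reporter transcription units) dosed 24 h. Reporter mRNA by RT-PCR plus CE, analysed as gain or loss relative to DMSO.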

Assay [3] concerns the target Hypoxia-inducible factor 1-alpha (Homo sapiens) (UniProt Q16665). Put plainly: ATG_HIF1a_CIS: Attagene CIS-FACTORIAL HepG2 Assay for human Hypoxia Inducible Factor 1 (HIF1A) (AID 2282951). As to conditions: HepG2 Attagene cis-factorial HIF1a reporter transcription; actives raise or lower the signal. The gist of the method:
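Measures endogenous transcription-factor activity through cis-regulated reporter mRNA in HepG2. Cells dosed 24 h; transcripts quantified by RT-PCR with 6-FAM-labelled products separated by capillary electrophoresis; DMSO serves as negative control.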

Assay [4] concerns the target Hepatocyte nuclear factor 6 (Homo sapiens) (UniProt Q9UBC0). Put plainly: ATG_HNF6_CIS: Attagene CIS-FACTORIAL HepG2 Assay for human Hepatocyte Nuclear Factor 6 (HNF6) (AID 2282952). As to conditions: HepG2 Attagene cis-factorial HNF6 reporter transcription; actives raise or lower the signal. The procedure, abridged:
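Endogenous factor activity read in transiently transfected HepG2 via promoter-regulated reporter transcripts. RNA harvested 24 h post-dosing, reverse-transcribed, PCR-amplified, FAM-labelled, HpaI-digested and resolved by capillary electrophoresis; fitted in both directions against DMSO.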

Assay [5] addresses Heat shock factor protein 1 (Homo sapiens) (UniProt Q00613). Put plainly: ATG_HSE_CIS: Attagene CIS-FACTORIAL HepG2 Assay for human Heat Shock Transcription Factor 1 (HSE) (AID 2282953). As to conditions: HepG2 HSE cis-reporter, Attagene RNA transcription; actives raise or lower the signal. The gist of the method: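 After a 24 h incubation with test chemical, transfected HepG2 cells were harvested for RNA; reporter transcripts were measured by RT-PCR and capillary electrophoresis. Values reflect gain or loss of signal relative to DMSO.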

The nature of assay [6]: ATG_MRE_CIS: Attagene CIS-FACTORIAL HepG2 Assay for human Metal Responsive Element (MRE) (AID 2282954). As to conditions: HepG2 MRE cis-reporter transcription, Attagene multiplex; actives raise or lower the signal. The procedure, abridged: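 Endogenous MRE-dependent transcription read as reporter mRNA in transiently transfected human HepG2 cells at 24 h. RNA reverse-transcribed, PCR-amplified, labelled and resolved by capillary electrophoresis; gain or loss relative to DMSO.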

Assay [7] in a line: ATG_PBREM_CIS: Attagene CIS-FACTORIAL HepG2 Assay for human Phenobarbital-responsive Enhancer Module (PBREM) (AID 2282955). The settings on record: HepG2 PBREM cis-reporter, Attagene multiplexed transcription; actives raise or lower the signal. The procedure, abridged: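 Fluorescence of labelled reporter cDNA fragments, resolved by capillary electrophoresis, gives mRNA induction in transfected HepG2 cells treated for 24 h; DMSO serves as negative control and baseline.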

Assay [8] has as its target Paired box protein Pax-6 (Homo sapiens) (UniProt P26367). Put plainly: ATG_Pax6_CIS: Attagene CIS-FACTORIAL HepG2 Assay for human Paired Box 6 (PAX6) (AID 2282956). As to conditions: HepG2 CIS-FACTORIAL PAX6 reporter transcription, RNA readout; actives raise or lower the signal. The procedure, abridged:
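Fluorescent RT-PCR products separated by capillary electrophoresis report PAX6-linked promoter mRNA in HepG2 cells 24 h post-dose. Curves fitted bidirectionally, DMSO as negative control.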

Assay [9] can be described thus: ATG_PXRE_CIS: Attagene CIS-FACTORIAL HepG2 Assay for human Pregnane X Receptor Element (PXRE) (AID 2282957). The settings on record: HepG2 Attagene CIS-FACTORIAL PXRE reporter, mRNA; actives raise or lower the signal. The gist of the method:
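Reporter transcripts under endogenous PXR-responsive cis-regulation quantified from total RNA of transfected HepG2 cells 24 h post-dosing, via RT-PCR with fluorescent primer extension and capillary electrophoresis. Gain or loss of signal fitted against DMSO baseline.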

Assay [10] in a line: ATG_RORE_CIS: Attagene CIS-FACTORIAL HepG2 Assay for human RAR-related Orphan Receptor Element (RORE) (AID 2282959). The settings on record: HepG2 Attagene cis-factorial RORE reporter, mRNA; actives raise or lower the signal. The gist of the method:
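Cells were HepG2 carrying transfected cis-regulated reporter constructs, dosed for 24 hours. Total RNA was reverse-transcribed and reporter cDNA amplified, fluorescently labeled and sized by capillary electrophoresis. Activity was fitted bidirectionally relative to DMSO.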

Assay [11] in a line: ATG_Sox_CIS: Attagene CIS-FACTORIAL HepG2 Assay for human SRY-box transcription factor (SOX) (AID 2282960). The settings on record: HepG2 Attagene cis-factorial SOX reporter, mRNA; actives raise or lower the signal. The gist of the method:
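Transient MRTU transfection of HepG2; 24 h compound incubation; TriZol RNA, oligo(dT) RT, PCR, 6-FAM primer extension, HpaI cut, CE. Bidirectional fit, DMSO = baseline.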

Assay [12] has as its target Transcription factor Sp1 (Homo sapiens) (UniProt P08047). Put plainly: ATG_Sp1_CIS: Attagene CIS-FACTORIAL HepG2 Assay for human Specificity Protein 1 (Sp1) (AID 2282961). The settings on record: HepG2 Sp1 cis-reporter transcription, actives raise or lower the signal. The gist of the method:
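Endogenous Sp1 activity was gauged in human liver HepG2 cells bearing transfected reporter units under a cis-regulating promoter. After 24 h dosing, reporter mRNA was quantified by RT-PCR with capillary electrophoresis, and activity fitted bidirectionally versus DMSO.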

A short description of assay [13]: ATG_SREBP_CIS: Attagene CIS-FACTORIAL HepG2 Assay for human Sterol Regulatory Element Binding (SREBP) (AID 2282962). The settings on record: HepG2 Attagene cis-factorial SREBP reporter, mRNA; actives raise or lower the signal. The gist of the method: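 Endogenous factor activity is measured in HepG2 through multiplexed reporter units under cis-element control. Following a 24 h incubation, reporter transcripts are reverse-transcribed, PCR-amplified and sized by capillary electrophoresis; activity is fitted in both directions relative to DMSO.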

For assay [14], the target named is Signal transducer and activator of transcription 3 (Homo sapiens) (UniProt P40763). Put plainly: ATG_STAT3_CIS: Attagene CIS-FACTORIAL HepG2 Assay for human Signal Transducer and Activator of Transcription 3 (STAT3) (AID 2282963). The settings on record: HepG2, Attagene cis-factorial STAT3 reporter transcription; actives raise or lower the signal. The procedure, abridged:
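Readout is reporter transcript quantified by RT-PCR and capillary electrophoresis, with 6-FAM primer extension and HpaI digestion. Total RNA is taken 24 h after dosing transiently transfected HepG2 carrying cis-regulated reporter units. Bidirectional fit against DMSO.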

The nature of assay [15]: ATG_TA_CIS: Attagene CIS-FACTORIAL HepG2 Assay for human TA Basal Promoter (AID 2282964). As to conditions: HepG2 Attagene CIS-factorial TA basal promoter reporter; actives raise or lower the signal. The gist of the method:
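Multiplexed mRNA reporter assay, HepG2, 24 h. Reporter cDNA amplified, 6-FAM primer-extended, HpaI-cut, CE-sized; DMSO = negative control and baseline.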

Assay [16] can be described thus: ATG_TCF_b_cat_CIS: Attagene CIS-FACTORIAL HepG2 Assay for human T-Cell-Factor with beta-catenin (TCF/b-cat) (AID 2282965). The settings on record: HepG2 TCF/beta-catenin cis-reporter transcription, actives raise or lower the signal. The gist of the method:
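Measured: reporter mRNA in HepG2 transiently transfected with cis-promoter reporter units, 24 h after chemical addition. Fitting was bidirectional, DMSO as negative control.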

A short description of assay [17]: ATG_M_06_CIS: Attagene CIS-FACTORIAL HepG2 Assay for M06 Transcription Factor (Internal Marker) (AID 2282950). As to conditions: HepG2 Attagene CIS-FACTORIAL M06 internal marker reporter; actives raise or lower the signal. The procedure, abridged:
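Fluorescence-labelled RT-PCR products from cis-promoter reporter units, cut with HpaI and resolved by capillary electrophoresis, give the signal. Cells are human HepG2, dosed for 24 h. Serves as background control, fitted relative to DMSO.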

Assay [18] can be described thus: ATG_PPRE_CIS: Attagene CIS-FACTORIAL HepG2 Assay for human Peroxisome Proliferator-activated Response Element (PPRE) (AID 2282958). The settings on record: HepG2 PPRE cis-element reporter, Attagene transcription factor profiling; actives raise or lower the signal. The gist of the method: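 Cells are first transfected transiently with the multiplexed reporter library, then dosed for 24 h. Total RNA is reverse-transcribed, amplified, fluorescently end-labeled and HpaI-cut before capillary electrophoresis; activity is fitted bidirectionally against DMSO controls.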

Active and inactive are the calls of the source. Rule for the calls: active = hit-call score of the fitted dose curve at least 0.9, where 1 is the maximum; inactive = score below 0.9.

Transcription factor Sp1 (Homo sapiens), sequence (P08047 whole entry, looked up): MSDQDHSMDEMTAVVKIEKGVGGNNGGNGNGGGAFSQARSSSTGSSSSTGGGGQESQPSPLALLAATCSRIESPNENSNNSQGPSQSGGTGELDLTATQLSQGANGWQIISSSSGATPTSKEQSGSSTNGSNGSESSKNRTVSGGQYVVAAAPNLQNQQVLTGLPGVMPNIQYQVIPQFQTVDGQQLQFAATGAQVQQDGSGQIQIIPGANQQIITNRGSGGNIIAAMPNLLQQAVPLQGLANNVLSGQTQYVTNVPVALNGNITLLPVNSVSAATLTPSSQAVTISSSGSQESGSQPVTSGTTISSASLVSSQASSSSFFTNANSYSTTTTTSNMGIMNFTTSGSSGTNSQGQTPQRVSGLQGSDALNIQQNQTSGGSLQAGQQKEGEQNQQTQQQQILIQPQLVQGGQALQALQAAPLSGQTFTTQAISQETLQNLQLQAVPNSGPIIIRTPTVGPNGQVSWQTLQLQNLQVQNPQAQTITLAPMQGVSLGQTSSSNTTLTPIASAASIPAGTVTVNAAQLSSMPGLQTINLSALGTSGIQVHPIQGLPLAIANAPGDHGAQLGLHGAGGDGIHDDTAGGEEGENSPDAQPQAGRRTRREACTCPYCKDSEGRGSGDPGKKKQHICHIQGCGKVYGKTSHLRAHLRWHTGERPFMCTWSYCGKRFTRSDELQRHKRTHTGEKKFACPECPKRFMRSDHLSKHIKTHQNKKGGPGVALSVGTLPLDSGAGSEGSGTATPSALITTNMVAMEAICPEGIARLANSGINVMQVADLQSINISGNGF
Hepatocyte nuclear factor 6 (Homo sapiens), sequence (Q9UBC0 whole entry, looked up): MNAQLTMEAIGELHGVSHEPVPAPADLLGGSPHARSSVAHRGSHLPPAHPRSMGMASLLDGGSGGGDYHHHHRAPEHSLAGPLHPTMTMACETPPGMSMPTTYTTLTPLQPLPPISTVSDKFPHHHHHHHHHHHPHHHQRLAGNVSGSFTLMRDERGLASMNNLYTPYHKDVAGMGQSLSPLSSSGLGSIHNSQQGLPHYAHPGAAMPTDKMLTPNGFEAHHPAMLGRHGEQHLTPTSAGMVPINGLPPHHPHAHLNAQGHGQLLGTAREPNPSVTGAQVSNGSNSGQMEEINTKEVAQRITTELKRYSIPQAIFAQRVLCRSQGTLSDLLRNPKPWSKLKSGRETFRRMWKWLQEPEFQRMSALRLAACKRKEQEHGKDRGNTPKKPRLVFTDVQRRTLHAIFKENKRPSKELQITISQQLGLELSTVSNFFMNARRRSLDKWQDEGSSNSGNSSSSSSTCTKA
Hypoxia-inducible factor 1-alpha (Homo sapiens), sequence (Q16665 whole entry, looked up): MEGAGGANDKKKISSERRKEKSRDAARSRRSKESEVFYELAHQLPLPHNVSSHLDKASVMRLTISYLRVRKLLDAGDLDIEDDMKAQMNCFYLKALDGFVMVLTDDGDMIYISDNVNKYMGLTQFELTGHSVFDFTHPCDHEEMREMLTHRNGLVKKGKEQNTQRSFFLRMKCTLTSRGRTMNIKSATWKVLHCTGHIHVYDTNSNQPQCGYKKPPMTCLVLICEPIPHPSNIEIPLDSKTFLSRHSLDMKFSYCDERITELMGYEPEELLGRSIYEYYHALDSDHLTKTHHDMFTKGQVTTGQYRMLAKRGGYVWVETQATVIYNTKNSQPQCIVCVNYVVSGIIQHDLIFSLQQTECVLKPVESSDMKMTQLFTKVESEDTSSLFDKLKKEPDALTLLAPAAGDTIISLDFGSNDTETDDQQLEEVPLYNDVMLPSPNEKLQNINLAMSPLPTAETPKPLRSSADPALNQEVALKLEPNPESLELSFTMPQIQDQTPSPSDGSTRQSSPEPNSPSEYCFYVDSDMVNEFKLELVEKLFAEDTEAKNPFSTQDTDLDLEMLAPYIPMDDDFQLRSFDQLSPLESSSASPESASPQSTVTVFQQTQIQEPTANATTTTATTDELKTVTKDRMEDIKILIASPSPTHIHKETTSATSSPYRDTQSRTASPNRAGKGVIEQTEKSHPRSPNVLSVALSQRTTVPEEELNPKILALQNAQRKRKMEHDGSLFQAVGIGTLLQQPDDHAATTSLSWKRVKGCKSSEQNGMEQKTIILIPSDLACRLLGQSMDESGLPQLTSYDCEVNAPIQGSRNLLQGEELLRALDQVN
Paired box protein Pax-6 (Homo sapiens), sequence (P26367 whole entry, looked up): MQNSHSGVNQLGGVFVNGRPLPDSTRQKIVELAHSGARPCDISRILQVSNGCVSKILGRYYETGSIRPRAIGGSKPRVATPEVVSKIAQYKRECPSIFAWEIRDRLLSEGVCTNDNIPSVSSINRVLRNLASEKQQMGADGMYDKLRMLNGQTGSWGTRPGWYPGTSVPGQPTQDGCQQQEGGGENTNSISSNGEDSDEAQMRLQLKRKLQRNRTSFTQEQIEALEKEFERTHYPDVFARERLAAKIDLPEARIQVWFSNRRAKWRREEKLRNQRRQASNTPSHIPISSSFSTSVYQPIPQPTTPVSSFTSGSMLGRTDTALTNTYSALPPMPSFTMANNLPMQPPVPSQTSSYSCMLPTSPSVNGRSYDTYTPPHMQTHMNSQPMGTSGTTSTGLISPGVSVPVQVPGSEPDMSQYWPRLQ
Signal transducer and activator of transcription 3 (Homo sapiens), sequence (P40763 whole entry, looked up): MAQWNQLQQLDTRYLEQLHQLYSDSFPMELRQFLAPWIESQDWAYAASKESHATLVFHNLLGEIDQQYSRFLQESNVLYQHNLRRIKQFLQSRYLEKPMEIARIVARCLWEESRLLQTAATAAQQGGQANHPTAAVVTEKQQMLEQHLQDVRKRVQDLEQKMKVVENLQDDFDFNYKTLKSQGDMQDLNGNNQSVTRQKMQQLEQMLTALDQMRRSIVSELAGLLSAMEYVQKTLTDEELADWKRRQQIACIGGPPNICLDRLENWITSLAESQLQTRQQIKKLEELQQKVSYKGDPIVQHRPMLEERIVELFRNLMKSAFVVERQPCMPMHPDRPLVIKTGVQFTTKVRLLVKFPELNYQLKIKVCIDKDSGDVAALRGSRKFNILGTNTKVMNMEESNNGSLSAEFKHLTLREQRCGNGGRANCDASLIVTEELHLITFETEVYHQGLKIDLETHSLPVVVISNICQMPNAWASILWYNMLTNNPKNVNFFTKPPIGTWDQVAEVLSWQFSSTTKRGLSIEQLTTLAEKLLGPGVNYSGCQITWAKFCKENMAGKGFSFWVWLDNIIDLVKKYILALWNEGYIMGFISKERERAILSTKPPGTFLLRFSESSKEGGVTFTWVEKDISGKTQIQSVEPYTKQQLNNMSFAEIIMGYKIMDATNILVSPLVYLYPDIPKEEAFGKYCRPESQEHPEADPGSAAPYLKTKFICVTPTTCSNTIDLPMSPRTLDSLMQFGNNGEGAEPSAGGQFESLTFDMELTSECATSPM
Heat shock factor protein 1 (Homo sapiens), sequence (Q00613 whole entry, looked up): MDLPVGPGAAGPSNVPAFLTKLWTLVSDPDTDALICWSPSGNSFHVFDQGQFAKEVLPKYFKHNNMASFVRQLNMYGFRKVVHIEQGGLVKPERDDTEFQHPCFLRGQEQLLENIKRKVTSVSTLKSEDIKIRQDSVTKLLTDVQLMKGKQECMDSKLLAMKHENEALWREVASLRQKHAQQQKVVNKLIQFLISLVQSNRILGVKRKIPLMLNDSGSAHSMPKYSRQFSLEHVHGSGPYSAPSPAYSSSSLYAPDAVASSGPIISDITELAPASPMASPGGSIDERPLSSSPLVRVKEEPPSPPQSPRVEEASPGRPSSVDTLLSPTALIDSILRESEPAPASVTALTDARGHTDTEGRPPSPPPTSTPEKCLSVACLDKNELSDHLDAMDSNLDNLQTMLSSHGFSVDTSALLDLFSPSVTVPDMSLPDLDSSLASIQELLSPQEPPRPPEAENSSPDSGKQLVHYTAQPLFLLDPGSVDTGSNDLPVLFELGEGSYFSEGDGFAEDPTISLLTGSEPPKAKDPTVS

By AC50 is commonly meant the concentration at which the activity in the assay is half-maximal. With `CN(c1nccc(=O)[nH]1)C1CCN(c2nc3ccccc3n2Cc2ccc(F)cc2)CC1`, the compound was classed as inactive in assay [1], in assay [2], in assay [3], in [4], in assay [5] and in assay [7]. The compound was called inactive in [8], in assay [10], in assay [11], in assay [12], in assay [13] and in [14]. In addition, the call in assay [15] and in assay [16] was inactive. Besides, the AC50 in assay [6] was 26.7 µM (active); in assay [9], 6.61 µM (active).

Turning to `C=CCOC(=O)CCCCCC`, the compound was classed as inactive in assay [1], in [2], in [17], in assay [3], in assay [4] and in [6]. The outcome in [8], in assay [9], in [18], in [10], in [11] and in assay [12] was inactive. The result in assay [13] and in [15] was inactive.

`O=[N+]([O-])c1cccc(Cl)c1`: the outcome in assay [1], in [2], in [17], in assay [3], in [5] and in assay [6] was inactive. Also, the compound was classed as inactive in assay [8], in [9], in assay [18], in assay [10], in assay [11] and in assay [12]. Further, the compound was classed as inactive in assay [13], in assay [14] and in assay [16].

Regarding `CCCCCC(C)=O`, the compound was classed as inactive in assay [1], in assay [17], in assay [5], in assay [6], in assay [8] and in [9]. Besides, the outcome in [18], in assay [10], in assay [11], in assay [12], in assay [13] and in assay [14] was inactive. For the same compound, the call in assay [16] was inactive.

On to `C[Si]1(C)O[Si](C)(C)O[Si](C)(C)O1`, for which the call in [17], in assay [4], in assay [6], in assay [7], in [8] and in assay [18] was inactive. For the same compound, the call in assay [10], in assay [11], in assay [12], in assay [13], in assay [14] and in [15] was inactive. Moreover, in assay [16], the compound was called inactive. In addition, the AC50 in assay [9] is 32.5 µM (active).

In the case of `CC(C)=CCCC(C)CC(=O)O` (centres undefined), the compound was classed as inactive in assay [2], in assay [17], in [3], in [4], in [5] and in [6]. The outcome in assay [7], in [8], in assay [18], in assay [10], in [11] and in [12] was inactive. For the same compound, the result in [13], in assay [14], in assay [15] and in assay [16] was inactive. In assay [9], the AC50 was 27.3 µM (active).

As to `Cc1ncc([N+](=O)[O-])n1CCO`, the outcome in assay [2], in assay [17], in [4], in assay [5], in [6] and in assay [7] was inactive. Also, the result in [8], in assay [9], in [18], in [10], in assay [11] and in assay [12] was inactive. The call in assay [13], in assay [14], in [15] and in assay [16] was inactive.

For `CCN(CCN)c1cccc(C)c1`, the outcome in assay [2], in [17], in assay [3], in assay [4], in [6] and in assay [7] was inactive. Further, the compound was classed as inactive in assay [8], in assay [10], in assay [11], in assay [12], in [13] and in assay [14]. For the same compound, the compound was called inactive in [15] and in assay [16]. Besides, the AC50 in [9] was 36.2 µM (active).

Consider `CC(=O)OCCCc1ccccc1`, for which the outcome in [1], in assay [2], in assay [17], in [4], in assay [5] and in assay [6] was inactive. In addition, the outcome in [8], in assay [10], in assay [11], in assay [12], in assay [13] and in assay [14] was inactive. The compound was called inactive in [16]. Also, the AC50 in [9] was 27.4 µM (active).
